# Assay results as given in the OligoGym collection.
# Molecular target: C10orf27
# Assay: pooled miR-30 sensor sort-seq; sequence = guide strand
# Details: shRNA
# Further: reference of the scale not given here.
row,Sequence,sensor-assay potency score (higher = more potent)
1,TGATATCTTCGTTTTCTTCGGG,0.224
2,TTCTTCTCTGTGTTCTGGCTTG,-0.353
3,TCGAAATCCACAATCCCTGGGA,0.448
4,TTTAGTAAGAGTTTTCACGGTA,0.259
5,TTCGATGTCTTCTTCTCTGTGT,0.791
6,TTGGATGTGGGTCACGTGCTGG,-0.839
7,TATCTTCGTTTTCTTCGGGGAT,-0.791
8,TAAAAGGTGATATCTTCGTTTT,-1.08
9,TTTTGTAAAAGGTGATATCTTC,-0.0398
10,ATATCTTCGTTTTCTTCGGGGA,-0.103
11,TTCTTCTCCAGTTTCAGCTCAG,-0.249
12,TTTCGCTTTTTGTAAAAGGTGA,-0.648

# Molecular target: C11orf49
# Assay: as above
# Details: shRNA
row,Sequence,sensor-assay potency score (higher = more potent)
1,TTCATGGTCAGCAAATCGCCAT,-0.72
2,TTCTCCAACAGGCCACAGCGGT,-1.61
3,TTTTGCAAGTGAAATCATCTTC,0.664
4,TTGGCTAATATCTTCCCTGTTT,-0.438
5,TAGCTATTAGACACAAAGGGGT,-0.34
6,TCGTCCATGAGCACAATCCTGG,-1.16
7,AAATATTCAGTGAAGAACCTGG,0.285
8,TTAGCTATTAGACACAAAGGGG,-0.469
9,TTCTGAGTGAGCTCCAGCGGGA,-1.01
10,TTTCTGAGTGAGCTCCAGCGGG,-0.907
